# KB-V1 MDR tox: qHTS assay for MDR1-selective chemotherapeutics: Primary screen using the drug-selected MDR subline cells KB-V1 | AID 1347076, 2019 | actives 3.4% (n = 400,000) | Potency, µM (doses to about 46.1 µM), actives largely listed as cytotoxic | KB-V1 MDR cells viability, CellTiter-Glo, 72 h; further: nearly all actives have a fitted effect of over 60% in size
#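 Cells of the MDR subline KB-V1 are plated, dosed with compound at multiple concentrations, and incubated 72 h at 37 degrees C; CellTiter-Glo is then added and luminescence read after 10 min.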
# KB-3-1 cytotox: qHTS assay for MDR1-selective chemotherapeutics: Primary screen using the parental adenocarcinoma cell KB-3-1; AID 1347075, 2019; Potency, µM (highest dose often 46.1 µM), hits mostly cytotoxic; KB-3-1 viability, CellTiter-Glo ATP luminescence, 72 h; actives 1.4% (n = 400,000); further: nearly all actives have a fitted effect of over 60% in size
#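 Parental KB-3-1 viability, qHTS format: 72 h compound exposure, 37 °C; CellTiter-Glo; media-only wells and DMSO plates as controls; concentration-effect fits on corrected data.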
# DT40 TDP1 no CPT: qHTS for Inhibitors of human tyrosyl-DNA phosphodiesterase 1 (TDP1): qHTS in cells in absence of CPT; DT40 Tdp1-/- hTDP1 cells, no CPT, ATP luminescence, 48 h; Potency, µM (doses to about 46.2 µM), for the others: at the highest dose activity change, negative = growth inhibition, most hits filed as inhibitors; actives 15% (n = 420,000); AID 686978, 2013; further: nearly all actives have a fitted effect of over 55% in size
#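 Cells were dispensed at 400 per well, compounds added by pin tool, plates incubated ≥48 hr at 37 °C, then CellTiter-Glo added for 30 min at room temperature before luminescence reading. Line: DT40 Tdp1-/- complemented with hTDP1; camptothecin omitted.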
# HT1080-NT tox: qHTS for induction of synthetic lethality in tumor cells producing 2HG: qHTS for the HT-1080-NT fibrosarcoma cell line | Potency, µM (series often up to 46.1 µM), inactives show top-dose activity, negative = less viability, usual class: cytotoxic | HT-1080-NT fibrosarcoma viability, CellTiter-Glo ATP luminescence, 48 h | actives 1.6% (n = 360,000);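 further: NT is the 2HG producing partner of a matched IDH1 knockdown line; 0% = DMSO-treated cells and -100% = media-only wells without cells; nearly all actives have a fitted effect of over 55% in size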
#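 HT-1080-NT fibrosarcoma cells (2HG-overproducing), 750 cells/well in RPMI with 5% FBS, dosed after 2 h and incubated 48 h at 37C. CellTiter-Glo luminescence normalized to DMSO and no-cell wells; concentration-response curves fitted and classed.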
# HT1080 IDH1KD tx: qHTS for induction of synthetic lethality in tumor cells producing 2HG: qHTS for the HT-1080-IDH1KD cell line | HT-1080 IDH1 knockdown viability, ATP luminescence, 48 h | actives 2% (n = 360,000) | Potency, µM (series often up to 46.1 µM), without a hit: top-dose activity, negative = toxicity, most hits filed as cytotoxic;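 further: 0% = DMSO wells and -100% = cell-free medium wells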
#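 Knockdown cells (IDH1KD HT-1080) received compounds 2 h after plating at 750 cells/well and were kept 48 h at 37 °C in 5% FBS RPMI. A CellTiter-Glo luminescence read gave % activity for curve fitting.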
# DT40 TDP1 CPT: qHTS for Inhibitors of human tyrosyl-DNA phosphodiesterase 1 (TDP1): qHTS in cells in presence of CPT; chicken DT40 Tdp1-/-;hTDP1 cells + 20 nM CPT, ATP luminescence, 48 h; Potency, µM (highest dose often 46.2 µM), for inactives: at the top dose activity change, negative = growth inhibition, most hits filed as inhibitors; actives 12% (n = 420,000); AID 686979, 2013; further: nearly all actives have a fitted effect of over 55% in size
#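 Chicken DT40 Tdp1-/- cells stably complemented with human TDP1 were seeded at 400 cells/well in medium containing 20 nM camptothecin, exposed to pin-transferred compounds, and grown at 37 °C for at least 48 hr. Viability was read as ATP luminescence.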
# * hit, by the source's call; i = inactive; ? = inconclusive; · = no result shown; [ ] = another dose, or the depositor's remark. Most compounds without a hit are left out; they make up all but 19% or so of the library. The call rests on the fitted dose curve; in most records, active means well fitted curve in the direction sought with a large enough effect; inconclusive means small, poorly fitted or top-dose-only effect, or another doubt; inactive means no such curve, though single readings can be large; an effect the other way counts as inactive or inconclusive. Unless noted, on the % scale 0 is the no-effect control and ±100 the full control effect; potency means the concentration at half of the fitted maximal effect.
SMILES,KB-V1 MDR tox,KB-3-1 cytotox,DT40 TDP1 no CPT,HT1080-NT tox,HT1080 IDH1KD tx,DT40 TDP1 CPT
O=C1CC[C@@]23CCCN2C(=O)CCCC3C1 (stereo partly drawn),i,i,10%,-3%,-1%,31%
CC12CC3CC(C)(C1)CC(C(=O)NC(=S)N1CCOCC1)(C3)C2,i,i,-9%,11µM*,-16%,-5%
CS(=O)(=O)N1CCc2cc(C(=O)N3CCN(c4ccc(F)cc4)CC3)ccc21,i,i,21µM*,-22%,-2%,?
Cc1[nH]nc(-c2ccc(OCc3cnn(-c4ccccc4)c3)cc2O)c1Oc1ccc(F)cc1,i,?,?,?,?,?
CN(C)c1cccc2c(C=C(C#N)C#N)ccc(N(C)C)c12,i,i,?,11%,2%,?
NC(=O)CCCSc1nc2ccccc2[nH]1,i,i,18%,-11%,0%,-18%
COc1ccc(CNC/C=C/c2ccccc2)cc1,i,i,?,-5%,-1%,?
CCOC(=O)N1CCN(C(=O)c2ccc(N(Cc3ccccc3)S(C)(=O)=O)cc2)CC1,16µM*,i,5%,-2%,4%,-21%
CCCCOCCCNC(=O)C[C@@H]1C[C@@]2(C(=O)OCC)CCCC=C2N(Cc2ccc(Cl)cc2Cl)C1=O,?,?,18µM*,?,?,?
Cc1cc(C)c(S(=O)(=O)/N=C2\C=C(Nc3ccc(C(=O)O)cc3)C(=O)c3ccccc32)c(C)c1,i,?,3.7µM*,8.2µM*,4.1µM*,3.7µM*
COc1cccc(N(CC(=O)NCCSc2ccccc2)S(C)(=O)=O)c1,i,i,-6%,-4%,-2%,-14%
O=S(=O)(c1cccc(-c2nc3ccccc3s2)c1)N1CCOCC1,16µM*,?,-18%,-8%,-7%,?
Cc1nc2ccc(N=NC3=C(O)CC(C)(C)CC3=O)cc2s1,i,i,?,-2%,9%,-7%
CC(=O)c1nn(-c2cccc(Br)c2)cc1C(=O)c1ccc(Cl)cc1,i,i,7.3µM*,?,?,?
CC1(C(=O)Nc2ccc(Cl)c(C(F)(F)F)c2)Cc2c(-c3cccc(C(N)=O)c3)ccnc2O1 (stereo not drawn),?,i,6.5µM*,23µM*,?,10µM*
Cc1cc(SCC(=O)N2CCCC2=O)nc2ccccc12,i,i,-6%,-4%,-4%,11%
CCn1c(SCC(=O)Nc2nc3ccccc3s2)nc2c(c1=O)SC(C)C2 (stereo not drawn),i,i,23µM*,?,-29%,0.73µM*
CC(OC(=O)c1ccco1)C(=O)Nc1nc(-c2ccccc2)cs1 (stereo not drawn),i,i,16µM*,0%,0%,?
Nc1cccc2c(O)cccc12,?,?,-12%,-19%,-16%,-14%
CCC1=NN(C(=O)c2cccnc2)C(O)(C(F)(F)F)C1 (stereo not drawn),i,i,?,?,25%,16µM*
Cc1ccc(S(=O)(=O)Nc2cccc3c2O[C@H](CN(C)Cc2ccccc2)[C@@H](C)CN([C@H](C)CO)C3=O)cc1,i,i,16µM*,19%,-5%,?
Cc1cc(C)c(C#N)c(SCC(=O)c2ccccc2)n1,i,i,-46%,-5%,-4%,16µM*
Cn1c(=O)c2c(nc(CN3CCN(C(=O)c4ccco4)CC3)n2CCCc2ccccc2)n(C)c1=O,i,i,21µM*,0%,-5%,?
CCn1nc(C)c(CN2CCCCC2C(=O)Nc2ccc(Oc3cccnc3)cc2)c1C (stereo not drawn),?,i,16µM*,0%,6%,9.2µM*
Nc1nc(CN2CCOCC2)cs1,i,i,29µM*,6%,10%,?
SMILES,KB-V1 MDR tox,KB-3-1 cytotox,DT40 TDP1 no CPT,HT1080-NT tox,HT1080 IDH1KD tx,DT40 TDP1 CPT
COC(=O)[C@]12CCCCC=C1N(Cc1ccccc1)C(=O)[C@H](CC(=O)NCc1cccs1)C2,?,i,-26%,-3%,-13%,?
Nc1nc2c(c(=O)[nH]1)C(c1ccccc1)C1=C(N2)c2ccccc2C1=O (stereo not drawn),i,i,-18%,-6%,0%,-21%
O=C(O)c1ccc(NC2=C/C(=N/S(=O)(=O)c3cccs3)c3ccccc3C2=O)cc1,?,?,6.5µM*,?,?,9.2µM*
CCC1CN(C(=O)N2CCC(C(=O)N3CCN(c4ccccc4F)CC3)CC2)c2ccccc2O1 (stereo not drawn),·,·,16µM*,·,·,16µM*
CCc1nc2cc(C(=O)N3CCC[C@H]3CO)cc(NC(=O)c3ccccc3OC)c2n1C,·,·,-7%,·,·,11%[9.04 µM]
O=C(CSc1nnc(-c2ccccn2)n1Cc1ccccc1)N1CCCC1,i,i,-2%,7%,12%,-3%
CCc1ccc(NS(=O)(=O)c2[nH]ncc2C(=O)OC)cc1,?,i,?,·,·,-16%
CCn1cc(SCC(=O)N2CCc3ccccc32)c2ccccc21,i,i,21µM*,-11%,0%,?
CCCC[C@@H]1C[C@H]1[C@@H](NC(=O)c1ccco1)c1ccc(Cl)cc1,i,i,?,-28%,-17%,?
Cc1nc(-c2ccc(Cl)cc2)sc1CCNC(=O)C(=O)Nc1ccccc1C#N,?,i,-26%,·,·,-15%

# Assay outcomes: PubChem, National Center for Advancing Translational Sciences (NCATS)
